# Measured values reported in ChEMBL document CHEMBL2218924, “A broad activity screen in support of a chemogenomic map for kinase signalling research and drug discovery” (Biochem J, 2013).
# How the values were obtained:
# [1] = biological target: Ephrin type-A receptor 5 (Homo sapiens) (UniProt P54756); details: at 1 µM
# [2] = biological target: Ephrin type-A receptor 5 (Homo sapiens) (UniProt P54756); details: at 10 µM
# [3] = biological target: Ephrin type-A receptor 7 (Homo sapiens) (UniProt Q15375); details: at 1 µM
# Chain of Ephrin type-A receptor 7 (Homo sapiens) (Q15375 28-998 limits assumed): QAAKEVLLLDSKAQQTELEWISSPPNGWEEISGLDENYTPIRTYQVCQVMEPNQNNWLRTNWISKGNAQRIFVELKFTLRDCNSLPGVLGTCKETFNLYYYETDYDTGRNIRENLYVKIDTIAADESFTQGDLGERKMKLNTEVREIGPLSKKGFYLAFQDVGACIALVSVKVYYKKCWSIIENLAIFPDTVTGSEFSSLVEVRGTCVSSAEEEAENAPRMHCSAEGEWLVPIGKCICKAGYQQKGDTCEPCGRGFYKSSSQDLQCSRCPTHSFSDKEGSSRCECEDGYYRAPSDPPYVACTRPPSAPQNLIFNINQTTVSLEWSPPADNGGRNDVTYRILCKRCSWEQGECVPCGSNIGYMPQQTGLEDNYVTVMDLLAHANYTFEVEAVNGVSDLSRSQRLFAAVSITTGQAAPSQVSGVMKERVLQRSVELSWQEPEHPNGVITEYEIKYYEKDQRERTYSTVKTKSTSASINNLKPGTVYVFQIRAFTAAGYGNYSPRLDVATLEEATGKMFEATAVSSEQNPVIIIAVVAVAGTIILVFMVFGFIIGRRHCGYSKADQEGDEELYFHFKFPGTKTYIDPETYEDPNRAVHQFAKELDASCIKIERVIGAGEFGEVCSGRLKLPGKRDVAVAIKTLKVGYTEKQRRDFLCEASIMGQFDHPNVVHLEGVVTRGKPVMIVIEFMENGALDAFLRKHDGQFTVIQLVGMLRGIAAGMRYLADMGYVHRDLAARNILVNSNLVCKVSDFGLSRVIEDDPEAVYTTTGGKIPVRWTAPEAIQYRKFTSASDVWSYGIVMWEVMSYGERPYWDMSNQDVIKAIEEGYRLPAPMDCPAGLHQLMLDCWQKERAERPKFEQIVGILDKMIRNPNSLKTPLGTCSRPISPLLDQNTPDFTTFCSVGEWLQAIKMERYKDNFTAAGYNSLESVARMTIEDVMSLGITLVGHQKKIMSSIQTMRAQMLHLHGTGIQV
# [4] = biological target: Ephrin type-A receptor 7 (Homo sapiens) (UniProt Q15375); details: at 10 µM
# [5] = biological target: T1, Ephrin type-B receptor 1 (Homo sapiens) (UniProt P54762); details: at 1 µM
# T1 sequence (whole entry): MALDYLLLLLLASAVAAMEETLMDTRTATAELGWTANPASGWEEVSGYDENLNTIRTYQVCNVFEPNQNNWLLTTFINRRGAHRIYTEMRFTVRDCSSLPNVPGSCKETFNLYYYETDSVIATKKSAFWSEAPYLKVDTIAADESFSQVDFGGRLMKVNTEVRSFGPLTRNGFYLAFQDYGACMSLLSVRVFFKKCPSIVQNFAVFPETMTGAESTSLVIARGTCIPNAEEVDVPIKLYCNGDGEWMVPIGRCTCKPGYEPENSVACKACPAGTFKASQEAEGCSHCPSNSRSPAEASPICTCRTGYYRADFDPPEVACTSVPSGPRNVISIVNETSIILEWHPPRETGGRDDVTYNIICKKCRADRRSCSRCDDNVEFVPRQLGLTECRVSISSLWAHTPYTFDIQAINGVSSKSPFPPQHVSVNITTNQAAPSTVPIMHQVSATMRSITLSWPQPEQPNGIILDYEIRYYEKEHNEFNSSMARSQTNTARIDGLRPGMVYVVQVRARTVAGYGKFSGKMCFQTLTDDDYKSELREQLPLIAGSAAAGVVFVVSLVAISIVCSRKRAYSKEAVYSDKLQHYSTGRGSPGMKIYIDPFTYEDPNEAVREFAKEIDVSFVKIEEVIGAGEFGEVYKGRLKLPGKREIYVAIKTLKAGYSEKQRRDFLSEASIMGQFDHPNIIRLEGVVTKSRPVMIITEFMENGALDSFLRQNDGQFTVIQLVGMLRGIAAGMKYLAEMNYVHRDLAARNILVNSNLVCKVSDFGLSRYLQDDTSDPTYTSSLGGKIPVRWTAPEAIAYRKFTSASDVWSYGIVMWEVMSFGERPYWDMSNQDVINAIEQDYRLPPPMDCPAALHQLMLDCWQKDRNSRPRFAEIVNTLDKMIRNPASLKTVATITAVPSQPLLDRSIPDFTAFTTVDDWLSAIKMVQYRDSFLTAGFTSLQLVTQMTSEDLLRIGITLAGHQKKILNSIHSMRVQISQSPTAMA
# [6] = biological target: T1, Ephrin type-B receptor 1 (Homo sapiens); details: at 10 µM
# [7] = biological target: T2, Ephrin type-B receptor 4 (Homo sapiens) (UniProt P54760); details: at 1 µM
# T2 sequence (whole entry): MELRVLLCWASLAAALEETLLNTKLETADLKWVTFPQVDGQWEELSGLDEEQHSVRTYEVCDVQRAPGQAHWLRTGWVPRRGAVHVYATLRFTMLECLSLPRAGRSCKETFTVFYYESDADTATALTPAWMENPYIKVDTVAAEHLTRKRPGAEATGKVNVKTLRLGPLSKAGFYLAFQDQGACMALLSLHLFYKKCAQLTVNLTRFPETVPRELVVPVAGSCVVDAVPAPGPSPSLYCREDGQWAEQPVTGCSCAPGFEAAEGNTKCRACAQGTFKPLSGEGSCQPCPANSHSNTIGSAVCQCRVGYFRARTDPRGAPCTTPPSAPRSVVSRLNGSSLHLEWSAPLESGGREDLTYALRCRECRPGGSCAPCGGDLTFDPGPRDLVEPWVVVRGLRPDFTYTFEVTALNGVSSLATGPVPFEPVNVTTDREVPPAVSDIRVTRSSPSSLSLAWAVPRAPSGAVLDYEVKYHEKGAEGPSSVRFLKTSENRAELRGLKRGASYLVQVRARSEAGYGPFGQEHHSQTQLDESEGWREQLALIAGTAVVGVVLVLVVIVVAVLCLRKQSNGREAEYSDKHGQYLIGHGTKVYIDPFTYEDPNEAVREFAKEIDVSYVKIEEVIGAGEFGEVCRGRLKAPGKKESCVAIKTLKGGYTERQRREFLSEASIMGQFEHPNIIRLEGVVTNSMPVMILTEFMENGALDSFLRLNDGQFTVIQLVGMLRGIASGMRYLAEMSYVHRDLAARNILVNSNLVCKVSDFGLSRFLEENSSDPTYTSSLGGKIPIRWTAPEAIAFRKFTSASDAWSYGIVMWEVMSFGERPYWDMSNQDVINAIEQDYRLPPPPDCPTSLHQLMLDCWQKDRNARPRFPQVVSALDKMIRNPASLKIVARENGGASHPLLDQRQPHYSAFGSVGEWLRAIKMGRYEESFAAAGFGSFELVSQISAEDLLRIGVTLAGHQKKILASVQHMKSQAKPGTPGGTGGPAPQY
# [8] = biological target: T2, Ephrin type-B receptor 4 (Homo sapiens); details: at 10 µM
# [9] = biological target: Receptor tyrosine-protein kinase erbB-4 (Homo sapiens) (UniProt Q15303); details: at 1 µM
# Chain of Receptor tyrosine-protein kinase erbB-4 (Homo sapiens) (Q15303 whole entry): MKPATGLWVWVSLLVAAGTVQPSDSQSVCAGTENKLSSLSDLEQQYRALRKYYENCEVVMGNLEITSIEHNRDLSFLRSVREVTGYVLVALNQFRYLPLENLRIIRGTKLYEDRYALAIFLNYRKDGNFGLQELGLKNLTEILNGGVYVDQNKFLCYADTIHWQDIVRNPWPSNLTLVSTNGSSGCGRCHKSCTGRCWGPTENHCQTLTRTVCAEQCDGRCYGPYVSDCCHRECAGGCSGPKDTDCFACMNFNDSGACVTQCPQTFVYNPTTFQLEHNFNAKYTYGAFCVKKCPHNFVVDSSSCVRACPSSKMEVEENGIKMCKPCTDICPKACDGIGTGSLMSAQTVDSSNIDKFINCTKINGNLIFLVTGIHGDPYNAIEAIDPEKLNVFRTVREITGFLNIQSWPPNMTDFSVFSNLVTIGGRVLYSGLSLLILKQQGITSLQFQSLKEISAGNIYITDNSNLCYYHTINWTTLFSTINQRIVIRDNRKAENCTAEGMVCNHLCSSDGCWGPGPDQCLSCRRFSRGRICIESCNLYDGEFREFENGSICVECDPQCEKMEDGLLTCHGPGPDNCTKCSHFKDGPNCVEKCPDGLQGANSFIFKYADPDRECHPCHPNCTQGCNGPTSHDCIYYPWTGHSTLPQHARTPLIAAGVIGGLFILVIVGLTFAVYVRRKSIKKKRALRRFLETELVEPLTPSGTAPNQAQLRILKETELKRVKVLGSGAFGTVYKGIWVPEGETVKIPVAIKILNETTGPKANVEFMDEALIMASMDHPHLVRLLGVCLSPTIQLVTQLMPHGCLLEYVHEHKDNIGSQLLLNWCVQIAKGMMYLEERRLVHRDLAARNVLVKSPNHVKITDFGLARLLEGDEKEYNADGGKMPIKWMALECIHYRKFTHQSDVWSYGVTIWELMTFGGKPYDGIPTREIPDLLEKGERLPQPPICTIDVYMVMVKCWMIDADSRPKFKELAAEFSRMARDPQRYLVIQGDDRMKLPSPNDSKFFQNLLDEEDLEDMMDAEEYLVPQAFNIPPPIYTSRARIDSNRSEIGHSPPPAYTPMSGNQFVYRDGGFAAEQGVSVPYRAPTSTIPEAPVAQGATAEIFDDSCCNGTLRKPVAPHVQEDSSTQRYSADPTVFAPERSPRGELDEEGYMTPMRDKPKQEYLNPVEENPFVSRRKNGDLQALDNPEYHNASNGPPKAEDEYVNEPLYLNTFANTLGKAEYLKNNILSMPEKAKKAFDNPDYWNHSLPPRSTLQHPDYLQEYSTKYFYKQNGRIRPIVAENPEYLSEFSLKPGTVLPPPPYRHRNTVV
# [10] = biological target: Receptor tyrosine-protein kinase erbB-4 (Homo sapiens) (UniProt Q15303); details: at 10 µM
# [11] = biological target: Focal adhesion kinase 1 (Homo sapiens) (UniProt Q05397); details: at 1 µM
# Chain of Focal adhesion kinase 1 (Homo sapiens) (Q05397 2-1052 limits assumed): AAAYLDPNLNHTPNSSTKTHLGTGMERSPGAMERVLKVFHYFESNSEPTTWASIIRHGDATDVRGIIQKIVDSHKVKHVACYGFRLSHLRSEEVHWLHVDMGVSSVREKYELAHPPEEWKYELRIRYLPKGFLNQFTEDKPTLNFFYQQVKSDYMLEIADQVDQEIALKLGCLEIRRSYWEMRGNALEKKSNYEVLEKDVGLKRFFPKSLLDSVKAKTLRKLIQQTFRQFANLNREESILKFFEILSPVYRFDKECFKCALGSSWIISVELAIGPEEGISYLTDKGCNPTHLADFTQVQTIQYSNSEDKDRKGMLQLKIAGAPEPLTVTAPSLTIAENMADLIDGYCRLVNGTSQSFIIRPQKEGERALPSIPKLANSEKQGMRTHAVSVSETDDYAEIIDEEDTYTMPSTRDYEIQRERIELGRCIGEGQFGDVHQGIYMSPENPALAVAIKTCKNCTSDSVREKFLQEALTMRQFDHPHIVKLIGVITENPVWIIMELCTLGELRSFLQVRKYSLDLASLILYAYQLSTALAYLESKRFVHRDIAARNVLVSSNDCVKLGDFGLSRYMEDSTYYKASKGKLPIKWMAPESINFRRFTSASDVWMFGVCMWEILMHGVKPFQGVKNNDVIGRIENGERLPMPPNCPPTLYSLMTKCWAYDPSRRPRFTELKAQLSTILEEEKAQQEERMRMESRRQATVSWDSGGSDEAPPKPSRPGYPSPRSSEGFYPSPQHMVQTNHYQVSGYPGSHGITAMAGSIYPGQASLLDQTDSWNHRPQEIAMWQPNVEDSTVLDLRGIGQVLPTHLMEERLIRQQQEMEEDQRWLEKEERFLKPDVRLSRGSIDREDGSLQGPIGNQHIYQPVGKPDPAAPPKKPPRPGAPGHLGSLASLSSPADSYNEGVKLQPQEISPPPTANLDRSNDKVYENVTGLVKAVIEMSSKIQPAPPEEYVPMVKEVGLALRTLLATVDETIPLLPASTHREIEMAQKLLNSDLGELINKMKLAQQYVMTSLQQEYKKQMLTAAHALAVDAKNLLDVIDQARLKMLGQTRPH
# Chain of Ephrin type-A receptor 5 (Homo sapiens) (P54756 whole entry): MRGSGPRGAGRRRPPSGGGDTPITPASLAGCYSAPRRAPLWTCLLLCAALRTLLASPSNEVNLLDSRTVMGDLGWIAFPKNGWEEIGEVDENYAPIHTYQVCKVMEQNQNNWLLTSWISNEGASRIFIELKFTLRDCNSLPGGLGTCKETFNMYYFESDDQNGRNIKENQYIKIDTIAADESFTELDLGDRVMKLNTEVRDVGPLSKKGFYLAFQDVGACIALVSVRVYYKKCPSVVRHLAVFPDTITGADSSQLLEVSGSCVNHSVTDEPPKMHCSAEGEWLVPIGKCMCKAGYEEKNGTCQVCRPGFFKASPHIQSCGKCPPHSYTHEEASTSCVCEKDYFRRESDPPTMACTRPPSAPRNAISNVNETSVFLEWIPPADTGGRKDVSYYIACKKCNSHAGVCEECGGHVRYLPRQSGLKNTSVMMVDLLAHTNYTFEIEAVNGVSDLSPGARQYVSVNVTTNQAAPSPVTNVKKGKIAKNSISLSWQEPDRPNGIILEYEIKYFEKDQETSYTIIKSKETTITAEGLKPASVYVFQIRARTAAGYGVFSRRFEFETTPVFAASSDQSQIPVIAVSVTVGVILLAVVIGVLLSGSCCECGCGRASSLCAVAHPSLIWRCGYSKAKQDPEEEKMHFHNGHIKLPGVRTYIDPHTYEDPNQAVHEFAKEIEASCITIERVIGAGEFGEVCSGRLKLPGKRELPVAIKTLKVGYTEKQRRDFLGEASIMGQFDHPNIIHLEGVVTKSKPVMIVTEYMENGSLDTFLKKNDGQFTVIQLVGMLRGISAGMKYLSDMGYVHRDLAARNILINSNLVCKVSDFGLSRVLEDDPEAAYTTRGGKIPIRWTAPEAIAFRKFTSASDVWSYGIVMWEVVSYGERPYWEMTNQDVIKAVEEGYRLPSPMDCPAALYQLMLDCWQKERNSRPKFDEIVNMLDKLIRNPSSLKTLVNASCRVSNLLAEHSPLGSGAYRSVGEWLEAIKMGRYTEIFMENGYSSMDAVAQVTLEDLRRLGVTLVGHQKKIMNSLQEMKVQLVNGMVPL
smiles,measurement,setting,value
COc1ccc(Cl)cc1NC(=O)Nc1cc(C)nc2ccccc12,residual activity,[1],97%
same,residual activity,[2],86%
same,residual activity,[3],83%
same,residual activity,[4],56%
same,residual activity,[5],88%
same,residual activity,[6],68%
same,residual activity,[7],96%
same,residual activity,[8],100%
same,residual activity,[9],96%
same,residual activity,[10],80%
same,residual activity,[11],127%
O=S(=O)(NCCNC/C=C/c1ccc(Br)cc1)c1cccc2cnccc12,residual activity,[1],117%
same,residual activity,[10],74%
CCOc1nc(NC(=O)Cc2cc(OC)ccc2OC)cc(N)c1C#N,residual activity,[2],74%
N#Cc1c(NC(=O)c2cccc3ccccc23)sc2c1CCCC2,residual activity,[6],95%
same,residual activity,[7],90%
same,residual activity,[10],94%
